{"source": "the OligoGym collection"}
{"target": "ACOT6", "test": "pooled miR-30 sensor sort-seq; sequence = guide strand", "details": "shRNA"}
{"sequence": "TTTCCCATGAGCTTGTAGCCTT", "sensor-assay potency score (higher = more potent)": -0.268}
{"sequence": "TTACTTTTCCTAGATCATCGAC", "sensor-assay potency score (higher = more potent)": -0.0892}
{"sequence": "TAGTGATTTTTACTTTTCCTAG", "sensor-assay potency score (higher = more potent)": -1.27}
{"sequence": "TTCTGGGTAACAGATTATCTGG", "sensor-assay potency score (higher = more potent)": -1.27}
{"sequence": "TAATGTAGAGGAGCTACTGTGT", "sensor-assay potency score (higher = more potent)": 0.0472}
{"target": "ACRV1", "test": "pooled miR-30 sensor sort-seq; sequence = guide strand", "details": "shRNA"}
{"sequence": "TTTTCCACCTTCAAAGATCTTC", "sensor-assay potency score (higher = more potent)": -0.56}
{"sequence": "TTCAAAGATCTTCTTTAACATG", "sensor-assay potency score (higher = more potent)": -1.23}
{"sequence": "TTGCATCCTCGTTCCATGGGAG", "sensor-assay potency score (higher = more potent)": 0.0526}
{"sequence": "ATCTTCTTTAACATGCACTGCT", "sensor-assay potency score (higher = more potent)": -0.185}
{"sequence": "TTCGACAGCATATAATTTGCAT", "sensor-assay potency score (higher = more potent)": -0.0881}
{"sequence": "TCTTCTTTAACATGCACTGCTG", "sensor-assay potency score (higher = more potent)": -0.6}
{"sequence": "ATTCATATAAGCACATGTGTAG", "sensor-assay potency score (higher = more potent)": -0.436}
{"sequence": "ATAATTTGCATCCTCGTTCCAT", "sensor-assay potency score (higher = more potent)": -0.172}
{"sequence": "TCTTTAACATGCACTGCTGGGA", "sensor-assay potency score (higher = more potent)": -0.397}
{"sequence": "TTAGGCTGACTTGATGTTCCTC", "sensor-assay potency score (higher = more potent)": -0.162}
{"sequence": "TAGGCTGACTTGATGTTCCTCT", "sensor-assay potency score (higher = more potent)": 0.616}
{"sequence": "TTCTTTAACATGCACTGCTGGG", "sensor-assay potency score (higher = more potent)": -0.734}
{"sequence": "TTTGCATCCTCGTTCCATGGGA", "sensor-assay potency score (higher = more potent)": 0.226}
{"sequence": "TTTAACATGCACTGCTGGGAAT", "sensor-assay potency score (higher = more potent)": -1.59}
{"sequence": "TGAAGTTTGATGATCTATGGAG", "sensor-assay potency score (higher = more potent)": 0.139}
{"sequence": "TAATATTGTGCCTGAAGGCTGT", "sensor-assay potency score (higher = more potent)": 0.0194}
{"sequence": "TCAAAGATCTTCTTTAACATGC", "sensor-assay potency score (higher = more potent)": -0.277}
{"sequence": "TCGACAGCATATAATTTGCATC", "sensor-assay potency score (higher = more potent)": -1.21}
{"sequence": "TAATTTGCATCCTCGTTCCATG", "sensor-assay potency score (higher = more potent)": -0.581}
{"sequence": "TTGAACCATGAATTGGAGTTTT", "sensor-assay potency score (higher = more potent)": -1.17}
{"target": "ACSL3", "test": "pooled miR-30 sensor sort-seq; sequence = guide strand", "details": "shRNA"}
{"sequence": "TTTACTAGTAATGATGTTGGTC", "sensor-assay potency score (higher = more potent)": 0.628}
{"sequence": "ATACTGTCCAAGAATAACCTTT", "sensor-assay potency score (higher = more potent)": -0.208}
{"sequence": "TTATCTAAAGTATCACATCCAG", "sensor-assay potency score (higher = more potent)": -0.397}
{"sequence": "TTTTTCTTGTCTTGACTCGGAG", "sensor-assay potency score (higher = more potent)": -0.445}
{"sequence": "AATCTTTAAGCATCCATCGGGT", "sensor-assay potency score (higher = more potent)": -0.577}
{"sequence": "TTGAATTTACAGGCTTTGCTTT", "sensor-assay potency score (higher = more potent)": -0.455}
{"sequence": "TACTAGTGGAAGATTCTTCAAA", "sensor-assay potency score (higher = more potent)": -0.312}
{"sequence": "TTCTTTACTAGTAATGATGTTG", "sensor-assay potency score (higher = more potent)": 0.0529}
{"sequence": "TTTTTGAAGACTGATCTGCTAA", "sensor-assay potency score (higher = more potent)": 0.185}
{"sequence": "TATCTAAAGTATCACATCCAGG", "sensor-assay potency score (higher = more potent)": -0.889}
{"sequence": "TTGCTGAAATAGCAGCTTCGGA", "sensor-assay potency score (higher = more potent)": -0.935}
{"sequence": "TAATCTTTAAGCATCCATCGGG", "sensor-assay potency score (higher = more potent)": 0.641}
{"sequence": "TAATTCTAGAACATGGGCCAGA", "sensor-assay potency score (higher = more potent)": -0.696}
{"sequence": "TACAGAGCCACCTTTGTCCATT", "sensor-assay potency score (higher = more potent)": -0.892}
{"sequence": "TAAAGTATCACATCCAGGGTAT", "sensor-assay potency score (higher = more potent)": 0.0296}
